# Read-outs that look alike come from different tables or passages of the source.
# Tests used:
# [1] = tested on: DMPK; settings: concentration: 1 μM, replicates: in singlicate; n = 1
# [2] = tested on: T1, DRAK1; settings: concentration: 1 μM, replicates: in singlicate; n = 1
# T1 construct: gene STK17A
# [3] = tested on: T2, DRAK2; settings: n = 1
# T2 construct: gene STK17B
# [4] = tested on: DYRK1A; settings: concentration: 1 μM, replicates: in singlicate; n = 1
# [5] = tested on: DYRK1B; settings: n = 1
# [6] = tested on: DYRK2; settings: concentration: 1 μM, replicates: in singlicate; n = 1
# [7] = tested on: EGFR; settings: concentration: 1 μM, replicates: in singlicate; n = 1
# [8] = tested on: EIF2AK1; settings: concentration: 1 μM, replicates: in singlicate; n = 1
# [9] = tested on: EPHA1; settings: concentration: 1 μM, replicates: in singlicate; n = 1
# [10] = tested on: EPHA2; settings: concentration: 1 μM, replicates: in singlicate; n = 1
# [11] = tested on: EPHA3; settings: concentration: 1 μM, replicates: in singlicate; n = 1
# [12] = tested on: EPHA4; settings: concentration: 1 μM, replicates: in singlicate; n = 1
# [13] = tested on: EPHA5; settings: concentration: 1 μM, replicates: in singlicate; n = 1
# [14] = tested on: EPHA6; settings: n = 1
# [15] = tested on: EPHA7; settings: concentration: 1 μM, replicates: in singlicate; n = 1
# [16] = tested on: EPHA8; settings: concentration: 1 μM, replicates: in singlicate; n = 1
# [17] = tested on: EPHB1; settings: concentration: 1 μM, replicates: in singlicate; n = 1
# [18] = tested on: EPHB2; settings: concentration: 1 μM, replicates: in singlicate; n = 1
# [19] = tested on: EPHB3; settings: concentration: 1 μM, replicates: in singlicate; n = 1
# [20] = tested on: EPHB4; settings: concentration: 1 μM, replicates: in singlicate; n = 1
# [21] = concentration: 1 μM, replicates: in singlicate
# 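Note: KINOMEscan kinase panel screen.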
smiles,measurement,setting,value
COc1cc2c(cc1OCCN1CCN(C)CC1)ncc1c3ccc(C#N)cc3[nH]c21,%Inh,[1],0%
same,%Inh,[2],100%
same,%Inh,[3]; [21],100%
same,%Inh,[4],94.6%
same,%Inh,[5]; [21],62%
same,%Inh,[6],60%
same,%Inh,[7],0%
same,%Inh,[8],0%
same,%Inh,[9],0%
same,%Inh,[10],0%
same,%Inh,[11],18%
same,%Inh,[12],1%
same,%Inh,[13],0%
same,%Inh,[14]; [21],0%
same,%Inh,[15],0%
same,%Inh,[16],0%
same,%Inh,[17],10%
same,%Inh,[18],0%
same,%Inh,[19],2%
same,%Inh,[20],0%
COc1cc2ncn(-c3cc(OCc4sccc4Cl)c(C(N)=O)s3)c2cc1OC [GSK448459],%Inh,[1],0%
same,%Inh,[2],0%
same,%Inh,[3]; [21],0%
same,%Inh,[4],13%
same,%Inh,[5]; [21],0%
same,%Inh,[6],26%
same,%Inh,[7],32%
same,%Inh,[8],0%
same,%Inh,[9],0%
same,%Inh,[10],0%
same,%Inh,[11],0%
same,%Inh,[12],0%
same,%Inh,[13],0%
same,%Inh,[14]; [21],2%
same,%Inh,[15],0%
same,%Inh,[16],11%
same,%Inh,[17],3%
same,%Inh,[18],9%
same,%Inh,[19],6%
same,%Inh,[20],0%
COc1cc(Nc2nccc(N3CCC(NC(=O)c4cccc(NC(C)=O)c4)C3)n2)cc(OC)c1OC (centres unmarked) [GSK1379754],%Inh,[1],0%
same,%Inh,[2],32%
same,%Inh,[3]; [21],29%
same,%Inh,[4],17%
same,%Inh,[5]; [21],28%
same,%Inh,[6],28%
same,%Inh,[7],0%
same,%Inh,[8],0%
same,%Inh,[9],11%
same,%Inh,[10],0%
same,%Inh,[11],0%
same,%Inh,[12],9%
same,%Inh,[13],6%
same,%Inh,[14]; [21],20%
same,%Inh,[15],11%
same,%Inh,[16],26%
same,%Inh,[17],15%
same,%Inh,[18],0%
same,%Inh,[19],17%
same,%Inh,[20],12%
Cc1ccc(NC(=O)c2ccnc(N3CCN(C)CC3)c2)cc1-c1ccc(C(=O)NCC2CC2)cc1 [GW775604],%Inh,[1],7%
same,%Inh,[2],0%
same,%Inh,[3]; [21],0%
same,%Inh,[4],0%
same,%Inh,[5]; [21],0%
same,%Inh,[6],0%
same,%Inh,[7],0%
same,%Inh,[8],0%
same,%Inh,[9],0%
same,%Inh,[10],0%
same,%Inh,[11],0%
same,%Inh,[12],7%
same,%Inh,[13],0%
same,%Inh,[14]; [21],4%
same,%Inh,[15],0%
same,%Inh,[16],18%
same,%Inh,[17],0%
same,%Inh,[18],0%
same,%Inh,[19],7%
same,%Inh,[20],0%
C[C@@H](Oc1cc(-n2cnc3ccc(NC(=O)NC(C)(C)C)cc32)sc1C(N)=O)c1ccccc1Cl [GSK346294],%Inh,[1],0%
same,%Inh,[2],0%
same,%Inh,[3]; [21],0%
same,%Inh,[4],0%
same,%Inh,[5]; [21],0%
same,%Inh,[6],15%
same,%Inh,[7],32%
same,%Inh,[8],0%
same,%Inh,[9],4%
same,%Inh,[10],0%
same,%Inh,[11],26%
same,%Inh,[12],3%
same,%Inh,[13],0%
same,%Inh,[14]; [21],5%
same,%Inh,[15],17%
same,%Inh,[16],27%
same,%Inh,[17],14%
same,%Inh,[18],15%
same,%Inh,[19],18%
same,%Inh,[20],7%
O=C(c1ccc(-c2cc(-c3c[nH]nc3-c3ccccn3)ccn2)cc1)N1CCOCC1 [GW812171],%Inh,[1],5%
same,%Inh,[2],0%
same,%Inh,[3]; [21],0%
same,%Inh,[4],0%
same,%Inh,[5]; [21],0%
same,%Inh,[6],33%
same,%Inh,[7],4%
same,%Inh,[8],0%
same,%Inh,[9],0%
same,%Inh,[10],0%
same,%Inh,[11],17%
same,%Inh,[12],33%
same,%Inh,[13],1%
same,%Inh,[14]; [21],6%
same,%Inh,[15],0%
same,%Inh,[16],0%
same,%Inh,[17],13%
same,%Inh,[18],0%
same,%Inh,[19],16%
same,%Inh,[20],0%
NS(=O)(=O)c1cccc(-c2ccc3ncc(N4CCOCC4)nc3c2)c1 [GSK1535721],%Inh,[1],0%
same,%Inh,[2],0%
same,%Inh,[3]; [21],0%
same,%Inh,[4],0%
same,%Inh,[5]; [21],4%
same,%Inh,[6],28%
same,%Inh,[7],12%
same,%Inh,[8],0%
same,%Inh,[9],0%
same,%Inh,[10],7%
same,%Inh,[11],11%
same,%Inh,[12],8%
same,%Inh,[13],0%
same,%Inh,[14]; [21],8%
same,%Inh,[15],3%
same,%Inh,[16],11%
same,%Inh,[17],5%
same,%Inh,[18],6%
same,%Inh,[19],9%
same,%Inh,[20],17%
O=c1cc(N2CCOCC2)nc2n(Cc3cccc(Cl)c3Cl)c(C3CC3)nn12 [GSK2358994],%Inh,[1],0%
same,%Inh,[2],11%
same,%Inh,[3]; [21],9%
same,%Inh,[4],2%
same,%Inh,[5]; 1 µM,0%
same,%Inh,[6],1%
same,%Inh,[7],0%
same,%Inh,[8],0%
same,%Inh,[9],7%
same,%Inh,[10],0%
same,%Inh,[11],0%
same,%Inh,[12],11%
same,%Inh,[13],6%
same,%Inh,[14]; 1 µM,0%
same,%Inh,[15],0%
same,%Inh,[16],9%
same,%Inh,[17],0%
same,%Inh,[18],0%
same,%Inh,[19],7%
same,%Inh,[20],3%
CSc1ccc(-c2cc3ncnc(SCC(=O)O)c3s2)cc1,%Inh,[1],0%
same,%Inh,[2],37%
same,%Inh,[3]; 1 µM,97.7%
same,%Inh,[4],0%
same,%Inh,[5]; [21],0%
same,%Inh,[6],0%
same,%Inh,[7],27%
same,%Inh,[8],12%
same,%Inh,[9],11%
same,%Inh,[10],0%
same,%Inh,[11],0%
same,%Inh,[12],5%
same,%Inh,[13],13%
same,%Inh,[14]; [21],6%
same,%Inh,[15],0%
same,%Inh,[16],0%
same,%Inh,[17],4%
same,%Inh,[18],0%
same,%Inh,[19],15%
same,%Inh,[20],18%
CC(=O)Nc1ccc(COc2ccc(Nc3ccnc4cc(-c5ccccn5)ccc34)cc2)cc1.Cl [GW440148],%Inh,[1],0%
same,%Inh,[2],1%
same,%Inh,[3]; [21],21%
same,%Inh,[4],4%
same,%Inh,[5]; [21],33%
same,%Inh,[6],11%
same,%Inh,[7],23%
same,%Inh,[8],0%
same,%Inh,[9],11%
same,%Inh,[10],0%
same,%Inh,[11],17%
same,%Inh,[12],3%
same,%Inh,[13],0%
same,%Inh,[14]; [21],8%
same,%Inh,[15],0%
same,%Inh,[16],17%
same,%Inh,[17],0%
same,%Inh,[18],0%
same,%Inh,[19],8%
same,%Inh,[20],10%

# From PMC5540273 (PLoS ONE, 2017)
